Measurements reported in PubChem BioAssay (NCATS).
Records with an inconclusive call do not appear. Unless noted, calls follow the shape of the dose curve; as a rule, active = well fitted curve in either direction with a large enough effect (not every such curve was filed as active); inconclusive = small, poorly fitted or top-dose-only effect, or another doubt; inactive = flat fitted curve, though single readings scatter.

What was measured:
[1] = AP1 Signaling Pathway (AID 357); settings: ME-180 AP-1-bla reporter, EGF-induced, beta-lactamase ratio, 5 h; at 17.2 µM (top of the series) unless noted;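 also: ME-180 reporter cells stimulated with EGF at its EC50 level; % is scaled to controls: 0 for no effect and ±100 for the full control effect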
Summary of the method: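 Beta-lactamase reporter under AP-1 response element, ME-180 background. Stimulus: EC50 EGF. Compound exposure 5 h, 37 °C. Detection: CCF4, 2.5 h RT, 460/530 nm. Values: AC50 from titration.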

[2] = NFAT Signaling Pathway (AID 444); settings: Jurkat NFAT-bla M1, carbachol, beta-lactamase ratio, 5 h; at 17.2 µM (top of the series) unless noted;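 also: carbachol stimulus at about its EC50 of 1 µM final; % is scaled to controls: 0 for no effect and ±100 for the full control effect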
Summary of the method: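 Read-out: CCF4 FRET ratio (460 nm/530 nm) after 1 h RT dye loading, used for %activity and AC50 from titration series. Cells: Jurkat NFAT-β-lactamase/M1 line, treated with compound plus 1 uM carbachol for 5 h, 37 °C.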

[3] = Stat Signaling Pathway (AID 446); settings: ME-180 (cervical carcinoma) SIE beta-lactamase reporter, IL-6 stimulated, 5 h; at 17.2 µM (top of the series) unless noted;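 also: ME-180 cervical cancer cells given 40 pM IL-6 alongside compound; SIE-controlled beta-lactamase reporter measured as 460/530 nm FRET emission ratio; % is scaled to controls: 0 for no effect and ±100 for the full control effect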
Summary of the method: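 FRET read-out (405 nm excitation, 460/530 nm emission) of a beta-lactamase reporter under a STAT-inducible element in ME-180 cervical carcinoma cells. Cells with compound receive 40 pM IL-6 for 5 h. Values are normalised to AC90 stimulation and AC90 JAK-inhibitor controls.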

[4] = target: Glucocorticoid receptor (Homo sapiens) (UniProt P04150); experiment: GR-GFP Redistribution (AID 450;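 active = compounds whose dose series gives a full or clear partial fitted curve of increased nuclear translocation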; also: potency is read from the fitted curve at half-maximal effect)
Glucocorticoid receptor (Homo sapiens), sequence (P04150 whole entry, looked up): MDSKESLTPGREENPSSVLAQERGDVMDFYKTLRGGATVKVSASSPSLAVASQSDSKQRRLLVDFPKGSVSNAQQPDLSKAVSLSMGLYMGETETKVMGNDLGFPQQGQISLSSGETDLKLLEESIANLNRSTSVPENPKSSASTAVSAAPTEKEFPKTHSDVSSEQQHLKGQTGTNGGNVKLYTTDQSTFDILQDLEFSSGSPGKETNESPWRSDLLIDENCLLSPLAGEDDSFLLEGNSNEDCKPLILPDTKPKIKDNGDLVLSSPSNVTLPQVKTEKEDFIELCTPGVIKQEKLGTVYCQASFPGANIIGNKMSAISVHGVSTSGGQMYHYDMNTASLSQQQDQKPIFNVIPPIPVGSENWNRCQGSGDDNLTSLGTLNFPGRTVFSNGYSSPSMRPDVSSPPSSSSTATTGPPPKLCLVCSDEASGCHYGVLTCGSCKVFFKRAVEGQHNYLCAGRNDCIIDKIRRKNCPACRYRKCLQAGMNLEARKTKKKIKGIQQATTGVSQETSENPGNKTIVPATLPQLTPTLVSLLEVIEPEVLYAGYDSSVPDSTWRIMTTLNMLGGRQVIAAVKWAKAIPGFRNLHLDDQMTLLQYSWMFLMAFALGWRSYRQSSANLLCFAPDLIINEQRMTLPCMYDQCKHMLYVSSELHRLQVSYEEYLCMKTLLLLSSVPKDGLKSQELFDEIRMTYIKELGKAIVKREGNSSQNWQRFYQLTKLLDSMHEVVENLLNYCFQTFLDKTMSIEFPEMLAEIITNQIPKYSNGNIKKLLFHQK

CCOC(=O)c1[nH]c2cc3c(cc2c1NC(=O)CN1CCC(C)CC1)OCO3
inactive: activity change, negative = inhibition [1] -11.2% | activity change, negative = inhibition [2] 3.83% | activity, negative = inhibition [3] -3.19% | Potency [4] > 20.6 µM

COc1ccccc1C1CC(c2ccc(Cl)cc2)Nc2nc(N)nn21 (stereo not drawn)
inactive: activity change, negative = inhibition [1] 6.6% | activity change, negative = inhibition [2] 22.1% | activity, negative = inhibition [3] -2.9% | Potency [4] > 20.6 µM

COc1ccc(C2CC(c3ccccc3)Nc3nc(N)nn32)cc1 (stereo not drawn)
inactive: activity change, negative = inhibition [1] 9.32% | activity change, negative = inhibition [2] -6.69% | activity, negative = inhibition [3] 1.39% | Potency [4] > 20.6 µM

Cc1ccc2cc(CN(C(=O)c3ccco3)c3ccccc3)c(=O)[nH]c2c1
inactive: activity change, negative = inhibition [1] -24.5% | activity change, negative = inhibition [2] 2.15% | activity, negative = inhibition [3] -2.89% | Potency [4] > 20.6 µM

Cn1c(=O)c2c(nc(NCc3ccc4c(c3)OCO4)n2Cc2ccccc2Cl)n(C)c1=O
inactive: activity change, negative = inhibition [1] -22.3% | activity change, negative = inhibition [2] -8.43% | activity, negative = inhibition [3] -2.58% | Potency [4] > 20.6 µM

COc1ccccc1C1(CC(=O)N2CCOCC2)CCOC(C(C)C)C1 (stereo not drawn)
inactive: activity change, negative = inhibition [1] 3.63% | activity change, negative = inhibition [2] 13.2% | activity, negative = inhibition [3] -0.0907% | Potency [4] > 20.6 µM

Cn1c(=O)[nH]c(=O)c2c1nc(N1CCN(c3cccc(Cl)c3)CC1)n2CCCc1ccccc1
inactive: activity change, negative = inhibition [1] 26.9% | activity change, negative = inhibition [2] -11.9% | activity, negative = inhibition [3] 6.95% | Potency [4] > 20.6 µM

CC(NC(=O)NCCCn1ccnc1)(C(F)(F)F)C(F)(F)F
inactive: activity change, negative = inhibition [1] 18.8% | activity change, negative = inhibition [2] -6.4% | activity, negative = inhibition [3] 5.85% | Potency [4] > 20.6 µM

COc1ccc(N2C(=O)CC(N(Cc3ccc(S(N)(=O)=O)cc3)C(C)=O)C2=O)cc1 (stereo not drawn)
inactive: activity change, negative = inhibition [1] 5.04% | activity change, negative = inhibition [2] -2.46% | activity, negative = inhibition [3] 2.66% | Potency [4] > 20.6 µM

C=CCSc1nc(C)c(CC=C)c(=O)[nH]1
inactive: activity change, negative = inhibition [1] -0.627% | activity change, negative = inhibition [2] -22.4% | activity, negative = inhibition [3] 0.0275% | Potency [4] > 20.6 µM

N#CC1(P(=O)(c2ccccc2)c2ccccc2)CC1
inactive: activity change, negative = inhibition [1] 0.213% | activity change, negative = inhibition [2] -2.17% | activity, negative = inhibition [3] 1.75% | Potency [4] > 20.6 µM

CC(O)c1n(C)c(Cl)c[n+]1C (stereo not drawn)
inactive: activity change, negative = inhibition [1] 0.68% | activity change, negative = inhibition [2] -4.99% | activity, negative = inhibition [3] -4.96% | Potency [4] > 20.6 µM

CSc1sc(C(=O)O)c2c1C(=O)CCC2
inactive: activity change, negative = inhibition [1] 12.2% | activity change, negative = inhibition [2] -0.427% | activity, negative = inhibition [3] 3.35% | Potency [4] > 20.6 µM

CC1(C)Nc2ccc(O)cc2-c2c1ssc2=S
inactive: activity change, negative = inhibition [1] -3.5% | activity change, negative = inhibition [2] 19.6% | activity, negative = inhibition [3] -16.8% | Potency [4] > 20.6 µM

O=C1C2ON(c3ccccc3)C(c3cccnc3)C2C(=O)N1c1ccccc1 (stereo not drawn)
inactive: activity change, negative = inhibition [1] -5.35% | activity change, negative = inhibition [2] -5.72% | activity, negative = inhibition [3] 1.24% | Potency [4] > 20.6 µM

O=C(OCC#CCSc1nnc(-c2ccccc2)o1)c1cccs1
inactive: activity change, negative = inhibition [1] -3.3% | activity change, negative = inhibition [2] -29.9% | activity, negative = inhibition [3] -1.99% | Potency [4] > 20.6 µM

N#Cc1c(-c2ccco2)cc(C2CC2)nc1N
inactive: activity change, negative = inhibition [1] -6.96% | activity change, negative = inhibition [2] 9.72% | activity, negative = inhibition [3] -18.4% | Potency [4] > 20.6 µM

COc1cccc(NC(=O)CC2SC(=Nc3ccccc3)NC2=O)c1 (stereo not drawn)
inactive: activity change, negative = inhibition [1] -10.5% | activity change, negative = inhibition [2] 2.42% | activity, negative = inhibition [3] -17.8% | Potency [4] > 20.6 µM

CNC(=O)c1cc2ccccc2o1
inactive: activity change, negative = inhibition [1] 8.83% | activity change, negative = inhibition [2] -13.4% | activity, negative = inhibition [3] 2.75% | Potency [4] > 20.6 µM

CC(=O)c1c(OCC(=O)O)ccc2c(C)cc(=O)oc12
inactive: activity change, negative = inhibition [1] 15% | activity change, negative = inhibition [2] -8.66% | activity, negative = inhibition [3] 13.1% | Potency [4] > 20.6 µM

C/C(=N\O)C(=O)NCCCn1ccnc1
inactive: activity change, negative = inhibition [1] 16.3% | activity change, negative = inhibition [2] 1.22% | activity, negative = inhibition [3] 16.8% | Potency [4] > 20.6 µM

Cc1cc(=O)n2[nH]cnc2n1
inactive: activity change, negative = inhibition [1] 14.3% | activity change, negative = inhibition [2] 10.4% | activity, negative = inhibition [3] 13.7% | Potency [4] > 20.6 µM

Cc1cc(C)n(C(=O)CNC(=O)c2cccs2)n1
inactive: activity change, negative = inhibition [1] 10.9% | activity change, negative = inhibition [2] 3.15% | activity, negative = inhibition [3] 4.05% | Potency [4] > 20.6 µM

Cc1cc(C)c(C#N)c(OCC(=O)c2ccccc2)n1
inactive: activity change, negative = inhibition [1] -15.4% | activity change, negative = inhibition [2] -4.3% | activity, negative = inhibition [3] -6.66% | Potency [4] > 20.6 µM

Cc1cc(C)n(Cc2ccc(C(=O)NCCC3=CCCCC3)o2)n1
inactive: activity change, negative = inhibition [1] -15.1% | activity change, negative = inhibition [2] -1.94% | activity, negative = inhibition [3] 1.51% | Potency [4] > 20.6 µM

COC(=O)CSc1nnc2n(-c3ccc(OC)cc3)c(=O)c3c4c(sc3n12)CCCCC4
inactive: activity change, negative = inhibition [1] -16% | activity change, negative = inhibition [2] -18.9% | activity, negative = inhibition [3] 5.65% | Potency [4] > 20.6 µM

CN1C(=O)c2c(sc3c2CCCC3)NC1c1ccccc1O (stereo not drawn)
inactive: activity change, negative = inhibition [1] -12.2% | activity change, negative = inhibition [2] -10.9% | activity, negative = inhibition [3] -25.9% | Potency [4] > 20.6 µM

CCC(=O)Nc1ccc(-c2nnc(-c3ccccc3)o2)cc1
inactive: activity change, negative = inhibition [1] 0.816% | activity change, negative = inhibition [2] 4.89% | activity, negative = inhibition [3] -0.000551% | Potency [4] > 20.6 µM

CCOc1cccc(-c2nnc3sc(COc4ccccc4)nn23)c1
inactive: activity change, negative = inhibition [1] -3.24% | activity change, negative = inhibition [2] 9.41% | activity, negative = inhibition [3] -10.6% | Potency [4] > 20.6 µM

CC(O)(C#CCN1CCOCC1)c1ccccc1 (stereo not drawn)
inactive: activity change, negative = inhibition [1] -0.153% | activity change, negative = inhibition [2] 8.45% | activity, negative = inhibition [3] 7.2% | Potency [4] > 20.6 µM

C=CCOc1ccc(/C(O)=C2/C(=O)C(=O)N(CCCN3CCOCC3)C2c2ccccc2)cc1 (stereo not drawn)
inactive: activity change, negative = inhibition [1] -4.92% | activity change, negative = inhibition [2] 12.9% | activity, negative = inhibition [3] -5.01% | Potency [4] > 20.6 µM

CC(C)c1cc(NCCCN2CCOCC2)n2c(nc3ccccc32)c1C#N
inactive: activity change, negative = inhibition [1] -14.3% | activity change, negative = inhibition [2] -9.44% | activity, negative = inhibition [3] 0.608% | Potency [4] > 20.6 µM

CC1(C)Cc2c(sc3nc4n(c(=N)c23)CCC4)CO1
inactive: activity change, negative = inhibition [1] -5.14% | activity change, negative = inhibition [2] -4.64% | activity, negative = inhibition [3] 4.33% | Potency [4] > 20.6 µM

O=C1CC(C(=O)O)c2ccccc2N1 (stereo not drawn)
inactive: activity change, negative = inhibition [1] 2.72% | activity change, negative = inhibition [2] -1.33% | activity, negative = inhibition [3] 6.42% | Potency [4] > 20.6 µM

Cn1c(SCC(=O)N2CCOCC2)nnc1-c1cccc(NC(=O)c2ccccc2F)c1
inactive: activity change, negative = inhibition [1] -25.9% | activity change, negative = inhibition [2] -5.78% | activity, negative = inhibition [3] 12% | Potency [4] > 20.6 µM

O=C(CCCN1C(=O)c2ccccc2C1=O)N1CCC(c2ccccc2)C1 (stereo not drawn)
inactive: activity change, negative = inhibition [1] -21.8% | activity change, negative = inhibition [2] 15.7% | activity, negative = inhibition [3] 1.3% | Potency [4] > 20.6 µM

O=C(Oc1ccccc1)c1c(Cl)cccc1P(=O)(O)O
inactive: activity change, negative = inhibition [1] 7.32% | activity change, negative = inhibition [2] 2.02% | activity, negative = inhibition [3] 5.05% | Potency [4] > 20.6 µM

CC(C)C1Cc2c(sc3c2c(=O)n(Cc2ccccc2)c2nncn32)CO1 (stereo not drawn)
inactive: activity change, negative = inhibition [1] -0.408% | activity change, negative = inhibition [2] -11.6% | activity, negative = inhibition [3] -3.52% | Potency [4] > 20.6 µM

CCOC(=O)CSc1nc(-c2ccncc2)ccc1C#N
inactive: activity change, negative = inhibition [1] -1.16% | activity change, negative = inhibition [2] -7.89% | activity, negative = inhibition [3] 3.41% | Potency [4] > 20.6 µM

Cc1ccc(OCC(=O)N(C)CCc2ccccn2)cc1
inactive: activity change, negative = inhibition [1] -3.13% | activity change, negative = inhibition [2] 5.19% | activity, negative = inhibition [3] 6.69% | Potency [4] > 20.6 µM

Cc1ccc(C(=O)/C=C/Nc2ccccn2)cc1
inactive: activity change, negative = inhibition [1] 11% | activity change, negative = inhibition [2] 23.5% | activity, negative = inhibition [3] -4.63% | Potency [4] > 20.6 µM

CCN(CC)CCNC(=O)c1c(C)oc2cc(Br)c(OC)cc12
inactive: activity change, negative = inhibition [1] 29.7% | activity change, negative = inhibition [2] -19.9% | activity, negative = inhibition [3] -1.1% | Potency [4] > 20.6 µM

Nc1nc2n(n1)C(c1ccc(F)cc1)CC(c1ccc(F)cc1)N2 (stereo not drawn)
inactive: activity change, negative = inhibition [1] -1.23% | activity change, negative = inhibition [2] 10.7% | activity, negative = inhibition [3] 5.35% | Potency [4] > 20.6 µM

Cc1nc(Nc2ncc3c(n2)CCCC3=O)nc2ccccc12
inactive: activity change, negative = inhibition [1] 16.8% | activity change, negative = inhibition [2] 19.8% | activity, negative = inhibition [3] 0.527% | Potency [4] > 20.6 µM

CCSc1nnc(NC(=O)C(C)(C(F)(F)F)C(F)(F)F)s1
inactive: activity change, negative = inhibition [1] -11.1% | activity change, negative = inhibition [2] -18.1% | activity, negative = inhibition [3] -24.8% | Potency [4] > 20.6 µM

O=C1CC(NCc2ccc3c(c2)OCO3)C(=O)N1Cc1ccc2c(c1)OCO2 (stereo not drawn)
inactive: activity change, negative = inhibition [1] -14.2% | activity change, negative = inhibition [2] 15.6% | activity, negative = inhibition [3] -1.08% | Potency [4] > 20.6 µM

CCN=C1SC(C(=O)Nc2ccc(Cl)c(Cl)c2)CC(=O)N1CC (stereo not drawn)
inactive: activity change, negative = inhibition [1] -19.4% | activity change, negative = inhibition [2] 10.1% | activity, negative = inhibition [3] 4.81% | Potency [4] > 20.6 µM
